Data: PubChem BioAssay (NCATS)
Records with an inconclusive call do not appear. The source made the active and inactive calls. Calls come from the whole dose curve; as a rule, active = well fitted curve in the direction sought with a large enough effect; inconclusive = small, poorly fitted or top-dose-only effect, or another doubt; inactive = no such curve, though single readings can be large; an effect the other way counts as inactive or inconclusive.

What was measured:
[1] = biological target: Calcium and integrin-binding protein 1 (Homo sapiens) (UniProt Q99828); experiment: Primary qHTS for Identification of Calcium Integrin Binding Protein 1 (CIB1) Competitor (AID 1508620);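 note: GST tagged CIB1 binding a fluorescein labelled alphaIIb integrin peptide tracer; top concentration of the series differs between compounds; % is set by controls: 0 for no effect and ±100 for the full control effect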
In short: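 Fluorescence polarization competition: CIB1-GST (1 uM final) preincubated with compound 15 min at room temperature, then FITC-labeled alphaIIb peptide (100 nM final) added for another 15 min. Polarization read at Ex 480/Em 540.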

[2] = Primary qHTS for inhibitors of nuclear receptor binding SET domain protein 2 (NSD2) in an isogenic RCH-ACV NSD2 p.E1099K mutant (9B) (AID 1645876); note: nearly all actives have a fitted effect of over 70% in size; note: potency is the fitted concentration of half-maximal effect
[3] = biological target: Phospholipid hydroperoxide glutathione peroxidase GPX4 (Homo sapiens) (UniProt P36969); experiment: Primary qHTS Assay for Inhibitors of Recombinant Selenoprotein Glutathione Peroxidase 4 (GPX4) (AID 1845192); note: nearly all actives have a fitted effect of over 65% in size
In short: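 qHTS, GR-coupled: GPX4 200 nM + cpd 30 min RT → GSH 1 mM, NADPH 0.5 mM, GR 100 nM → CHP 0.5 mM start; fluor 340/450 at t0 and t15 min; no-enzyme wells as control.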

[4] = biological target: Luciferin 4-monooxygenase (Photinus pyralis) (UniProt P08659); experiment: Primary firefly luciferase (FLuc) qHTS assay for identification of artifact compounds. (AID 1845220); settings: outcome: dose series up to 54.1 µM unless noted; note: nearly all actives have a fitted effect of over 60% in size
In short: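 In this counter-screen for luciferase artifacts, test compounds met substrate (10 uM each luciferin and ATP) before 10 nM enzyme started the reaction. Light output was measured 5 min later.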

[5] = Primary fluorescence-based thiol-reactive (MSTI) qHTS assay for identification of artifact compounds. (AID 1845221); note: nearly all actives have a fitted effect of over 65% in size; note: potency is the fitted concentration of half-maximal effect
In short: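 Curve-fitted percent inhibition (4-parameter Hill) derived from fluorescence, Ex 525/Em 598 nm, scaled with Acetyl-MSTI and MSTI; 1 h incubation at room temperature.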

[6] = Primary redox qHTS assay for identification of artifact compounds. (AID 1845223);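 note: 0% = DMSO and 100% = reference compound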
In short: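 Redox-cycling detection via DTT (250 uM final) oxidation coupled to Amplex Red (25 uM)/HRP (250 mU/mL) in HBSS. 15 min preincubation plus 30 min after DTT, room temperature. Ex/Em 525/598 nm; 4-parameter Hill fit against DMSO and 10 uM DA3003.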

CRL-7250 = normal cell line; experiment: Cytotoxic Profiling of Annotated Libraries Using Quantitative High-Throughput Screening (AID 1296008); settings: Five cell lines viability, CellTiter-Glo ATP luminescence, 48-72 h; max response: active compounds read low; note: nearly all actives have a fitted effect of over 60% in size; note: potency is the fitted concentration of half-maximal effect; for max response: % is set by controls: 0 for no effect and ±100 for the full control effect
In short: (§1)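 Compounds were pin-transferred onto cells and incubated 48 or 72 hr at 37 degree Celsius, 95% humidity. CellTiter-Glo was added, plates sat 10 min at room temperature, then ATP-coupled luminescence was imaged as the viability read-out.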

HEK293 = experiment: as above; settings: Five cell lines viability, CellTiter-Glo ATP luminescence, 48-72 h; max response: active compounds read low
In short: as §1

NIH3T3 = experiment: as above; settings: Five cell lines viability, CellTiter-Glo ATP luminescence, 48-72 h; max response: active compounds read low
In short: as §1

C33A = experiment: Primary qHTS to identify gynecologic anti-cancer compounds using libraries of approved drugs and bioactive compounds (AID 1345084); settings: Gynecologic cancer cell panel viability, ATPlite luminescence, 48 h; series mostly up to 57.5 µM; note: nearly all actives have a fitted effect of over 55% in size; note: potency is the fitted concentration of half-maximal effect
In short: (§2)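 Cytotoxicity screen measuring ATP content by luciferase luminescence. Each compound is applied at five concentrations for 48 h at 37 C with 5% CO2.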

CAOV3 = experiment: as above; settings: Gynecologic cancer cell panel viability, ATPlite luminescence, 48 h; series mostly up to 57.5 µM
In short: as §2

CASKI = experiment: as above; settings: Gynecologic cancer cell panel viability, ATPlite luminescence, 48 h; series mostly up to 57.5 µM
In short: as §2

Es-2 = experiment: as above; settings: Gynecologic cancer cell panel viability, ATPlite luminescence, 48 h; series mostly up to 57.5 µM
In short: as §2

Hek293T = experiment: as above; settings: Gynecologic cancer cell panel viability, ATPlite luminescence, 48 h, control line for the selectivity index; series mostly up to 57.5 µM
In short: as §2

JEG-3 = experiment: as above; settings: Gynecologic cancer cell panel viability, ATPlite luminescence, 48 h; series mostly up to 57.5 µM
In short: as §2

OV90 = experiment: as above; settings: Gynecologic cancer cell panel viability, ATPlite luminescence, 48 h; series mostly up to 57.5 µM
In short: as §2

PA-1 = experiment: as above; settings: Gynecologic cancer cell panel viability, ATPlite luminescence, 48 h; series mostly up to 57.5 µM
In short: as §2

Tov-21-G = experiment: as above; settings: Gynecologic cancer cell panel viability, ATPlite luminescence, 48 h; series mostly up to 57.5 µM
In short: as §2

Tov112D = experiment: as above; settings: Gynecologic cancer cell panel viability, ATPlite luminescence, 48 h; series mostly up to 57.5 µM
In short: as §2

[7] = tested on: Nanoluciferase (engineered Oplophorus gracilirostris luciferase); experiment: Primary Nanoluciferase (NLuc) qHTS assay for identification of artifact compounds. (AID 1845222);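 note: NLuc secreted into diluted conditioned medium of S16 cells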
In short: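 Using secreted nanoluciferase in S16 culture medium (0.22 um filtered, 1:55 dilution), compounds were preincubated 15 min at RT. Signal was generated with Nano-Glo reagent (1:100) over 5 min.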

Sequence of Phospholipid hydroperoxide glutathione peroxidase GPX4 (Homo sapiens) (P36969 whole entry, looked up): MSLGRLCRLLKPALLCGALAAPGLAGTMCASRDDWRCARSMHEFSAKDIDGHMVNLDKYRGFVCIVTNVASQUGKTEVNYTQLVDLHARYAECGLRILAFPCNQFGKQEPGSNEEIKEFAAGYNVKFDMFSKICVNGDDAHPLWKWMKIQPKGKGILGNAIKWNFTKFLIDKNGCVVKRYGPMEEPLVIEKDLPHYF
Sequence of Calcium and integrin-binding protein 1 (Homo sapiens) (Q99828 whole entry, looked up): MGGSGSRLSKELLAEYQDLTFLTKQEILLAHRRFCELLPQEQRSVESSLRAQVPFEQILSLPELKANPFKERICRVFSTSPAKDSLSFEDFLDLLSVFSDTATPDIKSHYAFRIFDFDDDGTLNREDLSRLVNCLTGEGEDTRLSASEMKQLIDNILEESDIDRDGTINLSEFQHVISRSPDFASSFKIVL

COC(=O)C1=COC(C)C2CN3CCC4(C(=O)Nc5ccccc54)C3CC12 (centres undefined)
inactive: Potency [1] | Potency [2] | Potency [3] | outcome [4] | Potency [5] | Potency [6] | max response (CRL-7250) -2.61% | max response (HEK293) -24% | max response (NIH3T3) -11.4% | Potency (C33A) | Potency (CAOV3) | Potency (CASKI) | Potency (Es-2) | Potency (Hek293T) | Potency (JEG-3) | Potency (OV90) | Potency (PA-1) | Potency (Tov-21-G) | Potency (Tov112D)

O=C1N[C@@H](Cc2ccccc2)CN2CCCC[C@@H]12
inactive: Potency [1] | Potency [2] | Potency [3] | outcome [4] | Potency [5] | Potency [7] | Potency [6] | max response (CRL-7250) -11.6% | max response (HEK293) -0.0326% | max response (NIH3T3) 1.01% | Potency (C33A) | Potency (CAOV3) | Potency (CASKI) | Potency (Es-2) | Potency (Hek293T) | Potency (JEG-3) | Potency (OV90) | Potency (PA-1) | Potency (Tov-21-G) | Potency (Tov112D)

COCC(C(=O)OC1CC2CCC(C1)N2C)c1ccccc1 (centres undefined)
inactive: Potency [1] | Potency [2] | Potency [3] | outcome [4] | Potency [5] | Potency [7] | Potency [6] | max response (CRL-7250) -5.38% | max response (HEK293) -0.619% | max response (NIH3T3) 3.79% | Potency (C33A) | Potency (CAOV3) | Potency (CASKI) | Potency (Es-2) | Potency (Hek293T) | Potency (JEG-3) | Potency (OV90) | Potency (PA-1) | Potency (Tov-21-G) | Potency (Tov112D)

CC(=O)O[C@@H]1[C@H]2CC[C@H]3[C@@](C)(O)[C@@H]4C[C@H](O)C(C)(C)[C@@]4(O)[C@H](O)C[C@@]13C[C@@]2(C)O
inactive: Potency [1] | Potency [2] | Potency [3] | outcome [4] | Potency [5] | Potency [7] | Potency [6] | outcome (CRL-7250) | max response (HEK293) 2% | max response (NIH3T3) 4.65% | Potency (C33A) | Potency (CAOV3) | Potency (CASKI) | Potency (Es-2) | Potency (Hek293T) | Potency (JEG-3) | Potency (OV90) | Potency (PA-1) | Potency (Tov-21-G) | Potency (Tov112D)

COC(=O)CC1CC2(C(=O)c3c(O)cccc3C2(O)C(=O)OC)C(C)O1 (centres undefined)
inactive: Potency [1] | Potency [2] | Potency [3] | outcome [4] | Potency [7] | Potency [6] | max response (CRL-7250) 2.33% | max response (HEK293) -1.89% | max response (NIH3T3) 4.05% | Potency (C33A) | Potency (CAOV3) | Potency (CASKI) | Potency (Es-2) | Potency (Hek293T) | Potency (JEG-3) | Potency (OV90) | Potency (PA-1) | Potency (Tov-21-G) | Potency (Tov112D)

COC1C=CC23c4cc5c(cc4COC2(O)CN(C)C3C1)OCO5 (centres undefined)
inactive: Potency [1] | Potency [2] | Potency [3] | outcome [4] | Potency [5] | Potency [6] | max response (CRL-7250) -6.96% | max response (HEK293) -0.372% | max response (NIH3T3) -0.709% | Potency (C33A) | Potency (CAOV3) | Potency (CASKI) | Potency (Es-2) | Potency (Hek293T) | Potency (JEG-3) | Potency (OV90) | Potency (Tov-21-G) | Potency (Tov112D)

COc1cc(N2CCN(C)CC2)ccc1N
inactive: Potency [1] | Potency [3] | outcome [4] | Potency [7] | max response (CRL-7250) 0.376% | max response (HEK293) -21.4% | max response (NIH3T3) -6.74% | Potency (C33A) | Potency (CAOV3) | Potency (CASKI) | Potency (Es-2) | Potency (Hek293T) | Potency (JEG-3) | Potency (OV90) | Potency (PA-1) | Potency (Tov-21-G) | Potency (Tov112D)
active: Potency [5] 1.19 µM

CN1C2CCC1CC(OC(=O)N1Cc3ccccc3NC1=O)C2 (centres undefined)
inactive: Potency [1] | Potency [2] | Potency [3] | outcome [4] | Potency [5] | Potency [7] | Potency [6] | outcome (CRL-7250) | max response (HEK293) 0.771% | max response (NIH3T3) -1.26% | Potency (C33A) | Potency (CAOV3) | Potency (CASKI) | Potency (Es-2) | Potency (Hek293T) | Potency (JEG-3) | Potency (OV90) | Potency (PA-1) | Potency (Tov-21-G) | Potency (Tov112D)

C[C@]12CC[C@H](O[C@@H]3O[C@H](CO)[C@@H](O)[C@H](O)[C@H]3O[C@@H]3O[C@H](CO)[C@@H](O)[C@H](O)[C@H]3O)CC1=CC[C@@H]1[C@@H]2CC[C@]2(C)[C@@H](C3=CC(=O)OC3)CC[C@]12O
inactive: Potency [1] | Potency [3] | outcome [4] inactive [at 25.7 µM] | Potency [5] | Potency [7] | Potency [6] | max response (NIH3T3) 1.49% | Potency (CAOV3) | Potency (CASKI) | Potency (JEG-3) | Potency (OV90)
active: Potency [2] 2.16 µM | Potency (CRL-7250) 3.85 µM | Potency (HEK293) 6.11 µM | Potency (Tov-21-G) 6.31 µM
